Only some compounds are listed: those with a hit (about 7.8% of all), similar ones and a draw of the others.
Vaccinia mCherry = qHTS for Stage-Specific Inhibitors of Vaccinia Orthopoxvirus: mCherry Reporter Primary qHTS; Vaccinia virus mCherry reporter infection, fluorescence; 310,000 compounds, 0.63% hits; AID 720579, 2013; Potency, µM (doses to about 36.5 µM), most hits filed as inhibitors; calls by dose curve; tested in A549 cells; also: nearly all actives have a fitted effect of over 35% in size
HCMV inh = qHTS Assay for inhibitors of the human cytomegalovirus (HCMV) | activity change, negative = inhibition, % at 57.5 µM | AID 1259415, 2018 | 410,000 compounds, 4.5% hits | HFF cells, HCMV-luciferase reporter, 72 h; stronger effect = lower value; in the data active = activity change below about -60%; inconclusive = no clear call, values can overlap the other calls; inactive = above about -39%
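HFF cells seeded 16 h at 37C, treated with compounds, infected with luciferase-reporter HCMV at MOI 1 PFU/cell; luciferase read at 72 h post infection, normalized to buffer-only and Salinomycin controls.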
MARV entry inh = qHTS for inhibitors of binding or entry into cells for Marburg Virus | Marburg virus pseudotyped entry inhibition, cell reporter | Potency, µM (series often up to 37.8 µM), hits mostly inhibitors | 300,000 compounds, 1.8% hits; calls by dose curve; tested in HEK293 cells
HCV inh = qHTS Assay for Inhibitors of Hepatitis C Virus (HCV). Huh7.5.1 HCVcc-Cre infection, luciferase reporter, 44 h. Potency, µM (series often up to 41.8 µM), actives largely listed as inhibitors. 340,000 compounds, 3.4% hits. AID 651820, 2012; active = well fitted inhibition curve with a large enough effect; inconclusive = small, poorly fitted or top-dose-only effect, or another doubt; inactive = no such curve, though single readings can be large or run the other way
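1,000 cells/well; 4 h culture; + compound; + HCVcc-Cre (~0.5 moi); 44 h; luciferase substrate, RT 15 min; read 15 sec.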
VACV Venus inh = qHTS for Stage-Specific Inhibitors of Vaccinia Orthopoxvirus: Venus Reporter Primary qHTS | Potency, µM (top dose mostly 36.5 µM), actives largely listed as inhibitors | AID 720580, 2013 | Vaccinia virus Venus reporter expression, fluorescence | 330,000 compounds, 0.46% hits; calls by dose curve; tested in A549 cells; also: nearly all actives have a fitted effect of over 30% in size
LASV entry inh = qHTS for Inhibitors of binding or entry into cells for Lassa Virus. Lassa virus pseudotype entry inhibition, cell reporter. Potency, µM (titrated, usually from 37.9 µM), most hits filed as inhibitors. 300,000 compounds, 1.2% hits. AID 540256, 2011; calls by dose curve; tested in HEK293 cells; also: nearly all actives have a fitted effect of over 50% in size
Hits are given with their value; n = inactive; u = inconclusive; x = no result given; + = active, no number; [ ] = remark or other dose.

SMILES	Vaccinia mCherry	HCMV inh	MARV entry inh	HCV inh	VACV Venus inh	LASV entry inh
Cc1cccc(CNC(=O)CN2C(=O)CSc3c2c(C)nn3-c2ccccc2)c1	n	n	x	x	n	n
N[C@H](Cc1cc(I)c(Oc2ccc(O)c(I)c2)c(I)c1)C(=O)O	x	x	n	x	x	x
COc1ccc2nc(N(Cc3cccnc3)C(=O)c3ccc4c(c3)OCCO4)sc2c1	n[7.34 µM]	n	x	x	n[7.34 µM]	n
Cc1ccc(O)c(C(=O)c2cnn(C(=O)COc3ccc(Cl)cc3)c2)c1	n	-61	n	n	n	n
Cc1c(/C=N/NC(=O)c2cccnc2)c2ccccn2c1C(=O)c1ccc(F)cc1	x	x	n	n	x	n
Cc1ccc(-n2nc(CO)c(C(=O)NCc3cccs3)n2)cc1	n	n	n	x	n	u
Cc1ccccc1NC(=O)C(=Cc1ccc(C(=O)O)cc1)C(=O)Nc1ccccc1C	u	-99	u	u	u	u
Cc1ccc(C)c(Oc2cc(NC(=O)CCCn3nc(C)c([N+](=O)[O-])c3C)cc([N+](=O)[O-])c2)c1	u	-88	u	13µM	u	u
CCOC(=O)N1CCC(NC(=O)C2CCCN(S(=O)(=O)c3ccc4c(c3)oc(=O)n4C)C2)CC1 (stereo not given)	n	-63	n	n	n	n
COCCn1c(SCC(=O)Nc2cc(C)on2)nc2ccccc2c1=O	x	n	x	n	x	x
Cc1ccc2nc(N3CCN(S(=O)(=O)c4ccc5c(c4)OCCO5)CC3)c(C#N)cc2c1	x	n	u	14.1µM	x	u
O=C(N/N=C/c1cc(Br)cc(Br)c1O)c1cccc(N2CCCC2=O)c1	n	-99.1	u	u	n	u
O=C(Nc1ccc(-c2nc3ccccc3o2)cc1)c1ccc2c(c1)OCO2	x	-108	n	u	x	n
Cc1c(CC(=O)NCCCC(=O)O)c(=O)oc2cc3oc4c(c3cc12)CCCC4	n	-66	n	n	n	n
CCCN(CCC)C1=CC(=[N+]2CCCC2)CC(C)(C)C1	n	-101	u	u	n	10µM
C1=C(c2c[nH]c3ccccc23)CCNC1	x	n	n	x	x	x
O[C@H]1CN(Cc2cccs2)[C@@H](c2ccccc2)C[C@@H]1n1cc(-c2ccc(F)cc2)nn1	n	n	x	x	n	x
CCCC(=O)N1CCN(c2nc3ccc(Br)cc3s2)CC1	x	-68.1	x	10µM	x	x
O=S(=O)(c1ccc(-c2csc(=Nc3ccc(F)cc3)n2CCCCCCO)cc1)N1CCCC1	u	-101	u	x	n	u
CCN1C[C@@H]2[C@@H]3C(=O)N(Cc4ccccc4)C(=O)[C@@H]3[C@](Cc3ccccc3)(C1=O)N2C(=O)c1ccccc1	n	n	x	n	n	x
Cc1cccc(C(=O)Nc2c(-c3ccc(F)cc3)nc3ccccn23)c1	n	n	u	x	n	n
Cc1ccc(F)cc1CNC(=O)c1cc(COc2ccc3ncccc3c2)on1	u	-95.7	u	2.82µM	n	u
COCCNC(=O)CCN1C(=O)c2cccnc2Oc2ccc(C)cc21	n	n	x	x	n	n
c1ccc([C@H]2NCCc3c2[nH]c2ccccc32)cc1	x	x	n	x	x	x
Cc1cc(Br)cnc1NC(=S)Nc1ccc(F)cc1F	n	n	u	10µM	n	n
SMILES	Vaccinia mCherry	HCMV inh	MARV entry inh	HCV inh	VACV Venus inh	LASV entry inh
NC(N)=Nc1cc2ccccc2c2ccccc12	x	-83	x	x	x	x
Fc1ccc(Nc2nnc(C(F)(F)F)s2)cc1Cl	n	-98	u	u	u	u
Nc1c(Cl)cc(-c2cn(CCC(=O)O)c(=O)cn2)cc1Cl	x	n	x	x	x	x
CCC(C)(C)C1CCC(=NNc2nc3ccccc3[nH]2)CC1 (stereo not given)	x	u	u	u	x	8.2µM
CCCC(=O)Nc1nc(-c2ccc3c(c2)CCN3S(C)(=O)=O)cs1	n	n	n	13µM	n	n
O=C(CCCN1C(=O)/C(=C/c2ccccc2Cl)SC1=S)NNC(=O)c1cccnc1	x	n	x	n	x	x
CCN(C(=O)CSc1nc(-c2ccc(C(C)C)cc2)no1)c1ccccc1	n	n	x	x	n	u
CC1CCN(c2nc(-c3ccncc3)nc3ccccc23)CC1	n	n	u	7.1µM	u	n
COc1cc(C(=O)Nc2cccc(NC(=O)c3ccccc3)c2)cc(OC)c1OC	x	n	x	u	x	x
Cc1c(C(=O)N(C)Cc2ccccc2)sc2nc(-c3ccc(F)cc3)cn12	u	-82	x	x	u	u
